# “And” between values parts separate entries of the source, which are not always exact repeats. Equal entries are not always repeated. Records with an inconclusive call do not appear. A call without a number means that no potency is given here. The source made the active and inactive calls. Unless noted, calls follow the shape of the dose curve; as a rule, active = well fitted curve in the direction sought with a large enough effect; inconclusive = small, poorly fitted or top-dose-only effect, or another doubt; inactive = no such curve, though single readings can be large; an effect the other way counts as inactive or inconclusive.
# Experiments:
# [1] = Cell Viability - LYMP2-021 (AID 974);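 also: compound exposure lasts 24 hours at 37 °C; nearly all actives have a fitted effect of over 55% in size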
# Summary of the method: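 In qHTS format, compounds are tested against 2500 lymphoblastoid cells per well for 24 h; viable cell number is inferred from ATP-driven luciferase light, and Hill-equation fitting yields AC50 values.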
# [2] = Cell Viability - LYMP2-023 (AID 975);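 also: cellular ATP measured by luciferase luminescence as viability proxy; nearly all actives have a fitted effect of over 55% in size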
# Summary of the method: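 In this qHTS, ATP-based luciferase luminescence (CellTiter-Glo) is quantified in human lymphoblastoid cells after 24 hr compound treatment at 37 C; tetraoctylammonium bromide serves as positive control. Concentration-response curves are Hill-fitted to give AC50.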
# [3] = Cell Viability - LYMP2-025 (AID 976);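 also: cells exposed to compound for 24 h at 37 °C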
# Summary of the method: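 Luminescent ATP readout after 24 hr treatment of a human lymphoblastoid line (LYMP2-025, 2500 cells/well, 37 C). Reagent developed 30 min at room temperature; AC50 fitted with the Hill equation.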
# [4] = Cell Viability - LYMP2-002 (AID 977);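 also: compound exposure lasted 24 h at 37 °C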
# Summary of the method: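 In this qHTS viability screen, 2500 human lymphoblastoid cells per well receive compound for 24 hr at 37 C, and luciferase-based ATP luminescence gives the viability signal. Tetraoctylammonium bromide serves as positive control.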
# [5] = Cell Viability - LYMP2-006 (AID 978); also: nearly all actives have a fitted effect of over 60% in size
# Summary of the method: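 qHTS, 1536-well; 2500 cells/well, 5 hr 37 C; cpd 24 hr 37 C; CellTiter-Glo 30 min RT; luminescence. Tetraoctylammonium bromide pos. ctrl. AC50 via Hill eqn.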
# [6] = Cell Viability - LYMP2-007 (AID 979);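 also: cells exposed to compound for 24 h before reading; nearly all actives have a fitted effect of over 60% in size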
# Summary of the method: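 Measured via luciferase-based ATP quantitation: lymphoblastoid cells, 24 hr compound exposure at 37 C, AC50 from Hill fits.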
# [7] = Cell Viability - LYMP2-008 (AID 980);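 also: cells exposed to compound for 24 h at 37 °C; nearly all actives have a fitted effect of over 60% in size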
# Summary of the method: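 Measured: ATP-dependent luminescence, proportional to viable cell number, in human lymphoblastoid cells treated 24 hr with compound in complete culture medium. Values are AC50s from Hill-equation modelling of qHTS titrations.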
# [8] = Cell Viability - LYMP2-010 (AID 981); also: nearly all actives have a fitted effect of over 55% in size
# Summary of the method: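 This 24 hr viability screen uses LYMP2-010 lymphoblastoid cells, quantifies ATP via luciferase luminescence, and derives AC50 from Hill fits of qHTS concentration-response data.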
# [9] = Cell Viability - LYMP2-012 (AID 982);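 also: cellular ATP by luciferase luminescence where a drop means cytotoxicity; cells exposed to compound for one day before reading; nearly all actives have a fitted effect of over 55% in size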
# [10] = Cell Viability - LYMP2-014 (AID 983);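 also: cells exposed to compound for 24 h at 37 °C; nearly all actives have a fitted effect of over 50% in size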
# Summary of the method: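 Quantitative HTS in lymphoblastoid cells: 24 hr compound exposure, then CellTiter-Glo ATP luminescence. Positive control was tetraoctylammonium bromide, 6.4pM to 92 uM.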
# [11] = Cell Viability - LYMP2-018 (AID 985); also: nearly all actives have a fitted effect of over 50% in size
# Summary of the method: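 In this qHTS viability assay, cells are treated for 24 hr and cellular ATP is quantified by luciferase-based luminescence, with tetraoctylammonium bromide as positive control.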
# [12] = Cell Viability - LYMP2-020 (AID 986)
# Summary of the method: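 Cells at 2500 per well receive a 24 hr compound exposure at 37 C. Viability is measured as ATP-dependent luciferase luminescence, with AC50 modeled from qHTS concentration-response curves.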
# [13] = Cell Viability - LYMP2-022 (AID 987); also: nearly all actives have a fitted effect of over 55% in size
# Summary of the method: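 In this qHTS cytotoxicity screen, compound titrations were incubated 24 hr at 37 C with human lymphoblastoid cells in complete medium. Luciferase-based ATP luminescence provided the viability signal.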
# [14] = Cell Viability - LYMP2-024 (AID 988); also: nearly all actives have a fitted effect of over 60% in size
# Summary of the method: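 Cells at 2500 per well received compound for 24 hr after a 5 hr settling period. Viability was scored by CellTiter-Glo luminescence, with AC50 from Hill fits.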
# [15] = Cell Viability - LYMP2-026 (AID 989);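 also: cells exposed to compound for 24 h at 37 °C; nearly all actives have a fitted effect of over 50% in size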
# Summary of the method: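 Acute toxicity screen in complete culture medium, with 24 hr compound exposure at 37 C. Viability read as cellular ATP via luciferase reaction, with tetraoctylammonium bromide (6.4pM to 92 uM) as positive control.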
# [16] = Cell Viability - LYMP1-002 - Assay at 24 hr (AID 993)
# Summary of the method: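 Viability was judged from intracellular ATP using a luciferase read-out, following a 24-hour compound incubation at 37 C of lymphoblastoid cells seeded at 2500 per well. Concentration-response data were fitted to the Hill equation for AC50.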
# [17] = target: Alpha-galactosidase A (Homo sapiens) (UniProt P06280); experiment: Counterscreen for Glucocerebrosidase Inhibitors: qHTS Assay for Human alpha-Galactosidase at pH 4.5 (AID 992)
# Summary of the method: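 Steps: enzyme (2 nM final), then compound across 0.7 nM to 77 uM, then 80 uM fluorogenic galactopyranoside substrate; incubate 20 min at room temperature; quench at pH 10; measure fluorescence at 365/440 nm.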
# [18] = target: alpha-glucosidase (Oryza sativa, rice) (UniProt Q653V4); experiment: Counterscreen for Glucocerebrosidase Inhibitors: qHTS Assay for Rice alpha-Glucosidase at pH 5.0 (AID 997)
# Summary of the method: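 Endpoint fluorogenic assay at pH 5.0: compounds (0.7 nM to 77 uM) titrated against 4 nM rice enzyme and 400 uM 4-MU-alpha-glucoside for 20 min at room temperature; NaOH/glycine stop, read ex 365/em 440 nm, Hill-fitted AC50.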
# [19] = qHTS Assay for Lipid Storage Modulators (AID 1519; calls by dose curve); conditions: Drosophila S3 cells, BODIPY lipid droplet/cell ratio, laser cytometry, cells loaded with oleic acid
# Summary of the method: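 Cells seeded at 5,000 per well were treated with compounds over a concentration series and loaded with oleic acid (400 uM, as added). Lipid droplet fluorescence (488 nm excitation, 500-530 nm channel) was read by laser-scanning cytometry and normalized to 20 uM Triacsin C.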
# [20] = measured here: cell count channel max response
# [21] = measured here: lipid channel max response
# Alpha-galactosidase A (Homo sapiens), sequence (P06280 whole entry, looked up): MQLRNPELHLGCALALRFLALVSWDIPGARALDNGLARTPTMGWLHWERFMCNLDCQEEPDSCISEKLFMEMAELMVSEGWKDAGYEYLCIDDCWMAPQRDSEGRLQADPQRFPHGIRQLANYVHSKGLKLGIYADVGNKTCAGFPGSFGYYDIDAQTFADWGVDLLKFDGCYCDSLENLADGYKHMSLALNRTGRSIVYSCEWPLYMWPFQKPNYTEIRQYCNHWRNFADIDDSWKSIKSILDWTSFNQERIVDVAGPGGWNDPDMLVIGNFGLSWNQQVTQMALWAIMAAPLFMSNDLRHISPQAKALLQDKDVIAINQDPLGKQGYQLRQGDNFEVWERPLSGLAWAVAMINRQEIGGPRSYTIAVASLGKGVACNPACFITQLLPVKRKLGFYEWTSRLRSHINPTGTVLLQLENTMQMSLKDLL
compound,measurement,setting,value
NCCNCCNCCNCCN,Potency,[1],inactive
same,Potency,[2],inactive
same,outcome,[3],inactive
same,outcome,[4],inactive
same,outcome,[5],inactive
same,Potency,[6],inactive
same,Potency,[7],inactive
same,Potency,[8],inactive
same,outcome,[9],inactive
same,outcome,[10],inactive
same,Potency,[11],inactive
same,Potency,[12],inactive
same,Potency,[13],inactive
same,outcome,[14],inactive
same,Potency,[15],inactive
same,Potency,[16],inactive
CC(C)C(=O)c1c(C(C)C)nn2ccccc12,outcome,[17],inactive
same,outcome,[18],inactive
NC(=O)N/N=C/c1ccc([N+](=O)[O-])o1,Potency,[1],inactive
same,Potency,[6],inactive
same,Potency,[12],inactive
same,Potency,[15],inactive
same,Potency,[16],inactive
same,"activity change, negative = inhibition",[19]; at 57.5 µM (top of the series),-28.3% (inactive)
same,max response,[19]; [20],-6.33%
same,max response,[19]; [21],-28%
OCCN1CCN(CCCN2c3ccccc3Sc3ccc(Cl)cc32)CC1,outcome,[17],inactive
same,outcome,[18],inactive
same,"activity change, negative = inhibition",[19]; at 25.7 µM (top of the series),-1.31% (inactive)
same,"activity change, negative = inhibition",[19]; at 57.5 µM (top of the series),2.76% (inactive)
same,max response,[19]; [20],-14.4% and -12.4%
same,max response,[19]; [21],-12.9% and -6.81%
CC12CCC(CC1)C(C)(C)O2,Potency,[1],inactive
same,Potency,[2],inactive
same,outcome,[4],inactive
same,outcome,[5],inactive
same,Potency,[6],inactive
same,Potency,[7],inactive
same,Potency,[8],inactive
same,outcome,[9],inactive
same,outcome,[10],inactive
same,Potency,[11],inactive
same,Potency,[12],inactive
same,Potency,[13],inactive
same,outcome,[14],inactive
same,Potency,[15],inactive
same,Potency,[16],inactive
Nc1cc(=O)[nH]c(N)n1,outcome,[17],inactive
same,outcome,[18],inactive
same,"activity change, negative = inhibition",[19]; at 57.5 µM (top of the series),1.9% (inactive)
same,max response,[19]; [20],-3.41%
same,max response,[19]; [21],-1.88%
CC(=O)OCC(=O)[C@@]1(O)CC[C@H]2[C@@H]3CCC4=CC(=O)CC[C@]4(C)[C@H]3C(=O)C[C@@]21C,outcome,[17],inactive
same,outcome,[18],inactive
Oc1cccc(O)c1,Potency,[1],inactive
same,Potency,[2],inactive
same,outcome,[3],inactive
same,outcome,[4],inactive
same,outcome,[5],inactive
same,Potency,[6],inactive
same,Potency,[7],inactive
same,Potency,[8],inactive
same,outcome,[9],inactive
same,outcome,[10],inactive
same,Potency,[11],inactive
same,Potency,[12],inactive
same,Potency,[13],inactive
same,outcome,[14],inactive
same,Potency,[15],inactive
same,Potency,[16],inactive
C[C@]12C[C@H](O)[C@H]3[C@@H](CCC4=CC(=O)CC[C@@]43C)[C@@H]1CC[C@@H]2C(=O)CO,Potency,[1],inactive
same,Potency,[2],inactive
same,outcome,[3],inactive
same,outcome,[4],inactive
same,outcome,[5],inactive
same,Potency,[6],inactive
same,Potency,[7],inactive
same,Potency,[8],inactive
same,outcome,[9],inactive
same,outcome,[10],inactive
same,Potency,[12],inactive
same,Potency,[13],inactive
same,outcome,[14],inactive
same,Potency,[15],inactive
same,outcome,[17],inactive
same,Potency,[16],inactive
same,outcome,[18],inactive
CC1(C)[C@@H]2CC[C@@]1(C)C(=O)C2,Potency,[1],inactive
same,Potency,[2],inactive
same,outcome,[3],inactive
same,outcome,[4],inactive
same,outcome,[5],inactive
same,Potency,[6],inactive
same,Potency,[7],inactive
same,Potency,[8],inactive
same,outcome,[9],inactive
same,outcome,[10],inactive
same,Potency,[11],inactive
same,Potency,[12],inactive
same,Potency,[13],inactive
same,outcome,[14],inactive
same,Potency,[15],inactive
same,Potency,[16],inactive
same,"activity change, negative = inhibition",[19]; at 57.5 µM (top of the series),1.5% (inactive)
same,max response,[19]; [20],-8.09%
same,max response,[19]; [21],-6.29%
Cc1cc(N)c2ccccc2[n+]1CCCCCCCCCC[n+]1c(C)cc(N)c2ccccc21,outcome,[17],inactive
same,outcome,[18],inactive
same,"activity change, negative = inhibition",[19]; at 57.5 µM (top of the series),-10.5% (inactive)
same,max response,[19]; [20],-7.09%
same,max response,[19]; [21],-16.4%
CCCCOC(=O)c1ccc(O)cc1,Potency,[1],inactive
same,Potency,[2],inactive
same,outcome,[3],inactive
same,outcome,[4],inactive
same,outcome,[5],inactive
same,Potency,[6],inactive
same,Potency,[7],inactive
same,Potency,[8],inactive
same,outcome,[9],inactive
same,outcome,[10],inactive
same,Potency,[11],inactive
same,Potency,[12],inactive
same,Potency,[13],inactive
same,outcome,[14],inactive
same,Potency,[15],inactive
same,Potency,[16],inactive
COc1ccccc1O,Potency,[1],inactive
same,Potency,[2],inactive
same,outcome,[3],inactive
same,outcome,[4],inactive
same,outcome,[5],inactive
same,Potency,[6],inactive
same,Potency,[7],inactive
same,Potency,[8],inactive
same,outcome,[9],inactive
same,outcome,[10],inactive
same,Potency,[11],inactive
same,Potency,[12],inactive
same,Potency,[13],inactive
same,outcome,[14],inactive
same,Potency,[15],inactive
same,Potency,[16],inactive

# Source: PubChem BioAssay (NCATS)
